Reference: PubChem BioAssay (NCI)
About 79,000 compounds went through this panel and 15% of them were active in at least one assay; those are over-represented in the sample as a whole. Calls of active or inactive are those of the source. Cut-off read from the data, not from the text of the source: active = growth inhibition above about 70%; inactive = the rest.

Columns and labels:
[1] = NCI Yeast Anticancer Drug Screen. Data for the rad50 strain (AID 155);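 note: 0% = growth of vehicle-only cultures of the same strain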; settings: S. cerevisiae rad50 strain growth inhibition, hits give high values
How it was run: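 Relative growth inhibition (compound vs vehicle) was measured in yeast with a defined repair-gene alteration.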

[2] = NCI Yeast Anticancer Drug Screen. Data for the mec2-1 strain (AID 157); settings: S. cerevisiae mec2-1 strain, hits give high values
How it was run: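 Growth inhibition is read against vehicle-treated controls after compound exposure of the mec2-1 yeast strain, which is defective in DNA damage repair or cell cycle control.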

[3] = NCI Yeast Anticancer Drug Screen. Data for the sgs1 mgt1 strain (AID 161);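 note: 0% = growth of cultures given vehicle only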; settings: S. cerevisiae sgs1 mgt1 strain, hits give high values
How it was run: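 Growth of a repair-deficient yeast mutant was monitored after compound treatment and expressed as inhibition relative to vehicle-treated cultures.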

[4] = NCI Yeast Anticancer Drug Screen. Data for the cln2 rad14 strain (AID 165);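 note: 0% = growth equal to vehicle treated cultures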; settings: S. cerevisiae cln2 rad14 strain, hits give high values
How it was run: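 Growth inhibition, relative to vehicle-treated controls, is the read-out. The test organism is a yeast strain with defined genetic alterations, cln2 rad14.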

[5] = NCI Yeast Anticancer Drug Screen. Data for the bub3 strain (AID 167); settings: S. cerevisiae bub3 mutant strain, hits give high values
How it was run: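 Screening used yeast with an engineered genetic alteration affecting cell cycle control. Compound-exposed cultures were compared with vehicle cultures, and reduced growth was taken as inhibition.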

[6] = NCI Yeast Anticancer Drug Screen. Data for the mlh1 rad18 strain (AID 175); settings: S. cerevisiae mlh1 rad18 strain growth inhibition, hits give high values
How it was run: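 Cells of a genetically altered yeast strain, deficient in DNA damage repair, were treated with compound. Their growth was then compared with that of vehicle-treated cultures to give inhibition.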

[7] = at 5.0 µM (retest, dose inferred, filed as 0.5)
[8] = at 50.0 µM (retest, dose inferred, filed as 5.0)

Measured: growth inhibition

CC(=O)OCC(=O)[C@@]1(O)CC[C@H]2[C@@H]3CCC4=CC(=O)C=C[C@]4(C)[C@@]3(F)[C@@H](O)C[C@@]21C
inactive: [1]; [7] -27% | [1]; [8] 41% | [1]; at 50.0 µM 0.4% | [2]; [7] 1% | [2]; [8] 16% | [2]; at 50.0 µM -2.8% | [3]; [7] -4% | [3]; [8] 59% | [3]; at 50.0 µM 17.4% | [4]; [7] -6% | [4]; [8] 5% | [4]; at 50.0 µM 66.2% | [5]; [7] -2% | [5]; [8] 51% | [5]; at 50.0 µM 17.6% | [6]; [7] -3% | [6]; at 50.0 µM 15.6%
active: [6]; [8] 71%

CCOC1(OCC)Oc2c(Cl)c(Cl)c(Cl)c(Cl)c2OC1(OCC)OCC
active: [1]; [8] 97% | [1]; at 50.0 µM 98.3% | [2]; [8] 98% | [2]; at 50.0 µM 98.9% | [3]; [8] 96% | [3]; at 50.0 µM 98.5% | [4]; [8] 97% | [4]; at 50.0 µM 97.4% | [5]; [8] 97% | [5]; at 50.0 µM 98% | [6]; [8] 96% | [6]; at 50.0 µM 98.7%
inactive: [1]; [7] 11% | [2]; [7] 13% | [3]; [7] 12% | [4]; [7] 16% | [5]; [7] 13% | [6]; [7] 14%

O=C1c2ccc3ccccc3c2CN2C(=O)CCC12 (stereo unspecified)
active: [1]; [8] 83%
inactive: [1]; [7] 4% | [1]; at 50.0 µM 25.2% | [2]; [7] -11% | [2]; [8] 16% | [2]; at 50.0 µM -6.6% | [3]; [7] -5% | [3]; [8] 28% | [3]; at 50.0 µM 21.7% | [4]; [7] 7% | [4]; [8] 66% | [4]; at 50.0 µM -4.3% | [5]; [7] -5% | [5]; [8] 39% | [5]; at 50.0 µM 6.2% | [6]; [7] 4% | [6]; [8] 43% | [6]; at 50.0 µM 23.5%

O=C(Nc1ccccc1)c1ccc(Cl)cc1Cl
inactive: [1]; [7] -15% | [1]; [8] -21% | [1]; at 50.0 µM 1.35% | [2]; [7] -9% | [2]; [8] -4% | [2]; at 50.0 µM 1.85% | [3]; [7] -2% | [3]; [8] 7% | [3]; at 50.0 µM -3.15% | [4]; [7] 31% | [4]; [8] -50% | [4]; at 50.0 µM -7.95% | [5]; [7] 4% | [5]; [8] -34% | [5]; at 50.0 µM 8.75% | [6]; [7] -6% | [6]; [8] -8% | [6]; at 50.0 µM 8.05%

Cc1cccc(C)c1N1C(=O)C(=O)C(c2nc3ccccc3s2)/C(=N/NC(=O)c2ccccc2O)C1=O (stereo unspecified)
active: [1]; at 50.0 µM 71.9%
inactive: [1]; [7] 26% | [1]; [8] 26% | [2]; [7] 16% | [2]; [8] 16% | [2]; at 50.0 µM 56.2% | [3]; [7] 26% | [3]; [8] 26% | [3]; at 50.0 µM 48.9% | [4]; [7] 21% | [4]; [8] 21% | [4]; at 50.0 µM 69.5% | [5]; [7] 19% | [5]; [8] 19% | [5]; at 50.0 µM 66% | [6]; [7] 34% | [6]; [8] 34% | [6]; at 50.0 µM 48.5%

CCCCCCCCCCCCCCCCCO
active: [1]; at 50.0 µM 71% | [5]; at 50.0 µM 75.2% | [6]; at 50.0 µM 77.8%
inactive: [1]; [7] -4% | [1]; [8] 6% | [2]; [7] -3% | [2]; [8] -7% | [2]; at 50.0 µM 63.3% | [3]; [7] -3% | [3]; [8] 7% | [3]; at 50.0 µM 50% | [4]; [7] -1% | [4]; [8] -5% | [4]; at 50.0 µM -15.6% | [5]; [7] 10% | [5]; [8] 8% | [6]; [7] -9% | [6]; [8] -3%

Cc1ccc(S(=O)(=O)NC(=O)CC2CCCCC2)cc1
active: [1]; [8] 89% | [1]; at 50.0 µM 91.2% | [2]; [8] 93% | [2]; at 50.0 µM 76.5% | [3]; [8] 94% | [3]; at 50.0 µM 79.1% | [4]; [8] 91% | [4]; at 50.0 µM 76.7% | [5]; [8] 94% | [5]; at 50.0 µM 79% | [6]; [8] 96% | [6]; at 50.0 µM 91.5%
inactive: [1]; [7] 14% | [2]; [7] 9% | [3]; [7] -9% | [4]; [7] -4% | [5]; [7] 17% | [6]; [7] 22%

Cc1ccc(S(=O)(=O)Nc2ccccc2Cl)cc1
inactive: [1]; [7] 11% | [2]; [7] 11% | [3]; [7] 7% | [4]; [7] 6% | [5]; [7] 5% | [6]; [7] 13%
active: [1]; [8] 95% | [1]; at 50.0 µM 94% | [2]; [8] 97% | [2]; at 50.0 µM 77.3% | [3]; [8] 99% | [3]; at 50.0 µM 96.5% | [4]; [8] 96% | [4]; at 50.0 µM 88.5% | [5]; [8] 98% | [5]; at 50.0 µM 94.2% | [6]; [8] 97% | [6]; at 50.0 µM 93.8%

CCCCn1cnc2c(SCc3ccc(F)cc3)nc(N)nc21
active: [5]; at 50.0 µM 90.1%
inactive: [1]; [7] -1% | [1]; [8] 48% | [1]; at 50.0 µM 46.3% | [2]; [7] 1% | [2]; [8] 59% | [2]; at 50.0 µM 46.6% | [3]; [7] -3% | [3]; [8] 16% | [3]; at 50.0 µM 39.1% | [4]; [7] -15% | [4]; [8] 49% | [4]; at 50.0 µM 44.8% | [5]; [7] 0% | [5]; [8] 45% | [6]; [7] 0% | [6]; [8] 30% | [6]; at 50.0 µM 66.9%

CCCCCCCCCCCC1C(C#N)C(=O)NC(=O)C1C#N (stereo unspecified)
active: [1]; [7] 92% | [1]; [8] 92% | [2]; [7] 90% | [2]; [8] 92% | [3]; [7] 87% | [3]; [8] 92% | [4]; [7] 73% | [4]; [8] 82% | [5]; [7] 78% | [5]; [8] 86% | [6]; [7] 87% | [6]; [8] 90%
inactive: [1]; at 50.0 µM 49.3% | [2]; at 50.0 µM 5.4% | [3]; at 50.0 µM 64.7% | [4]; at 50.0 µM -8.05% | [5]; at 50.0 µM -27.9% | [6]; at 50.0 µM 26%

C/C(=N\NC(=S)N1CCN(Cc2ccccc2)CC1)c1ccccn1
active: [1]; [8] 76% | [1]; at 50.0 µM 90.3% | [2]; [8] 85% | [2]; at 50.0 µM 88.8% | [3]; [8] 80% | [4]; [8] 73% | [5]; [8] 96% | [6]; [8] 74% | [6]; at 50.0 µM 81.6%
inactive: [1]; [7] 23% | [2]; [7] 23% | [3]; [7] 12% | [3]; at 50.0 µM 31.2% | [4]; [7] 8% | [4]; at 50.0 µM -14.7% | [5]; [7] 31% | [5]; at 50.0 µM 11.7% | [6]; [7] 15%

CC(=O)c1cc(-c2ccccc2)nc2ccccc12
inactive: [1]; [7] -5% | [1]; [8] 38% | [2]; [7] -29% | [3]; [7] 12% | [4]; [7] -25% | [4]; [8] 35% | [5]; [7] -28% | [6]; [7] 4%
active: [1]; at 50.0 µM 89.2% | [2]; [8] 84% | [2]; at 50.0 µM 94.1% | [3]; [8] 80% | [3]; at 50.0 µM 98.2% | [4]; at 50.0 µM 74.5% | [5]; [8] 87% | [5]; at 50.0 µM 87% | [6]; [8] 88% | [6]; at 50.0 µM 97.1%
